# Screening results as filed in PubChem BioAssay.
# DRD3 antagonist: blocks the human D3 dopamine receptor. P35462. D3R cells, DiscoveRx beta-arrestin luminescence, antagonist mode; hits give low values. max response, negative = inhibition, %. 360,000 tested, 2.5% active. AID 652054; in the data active means max response below about -50%; further: on the % scale 0 is the no-effect control and ±100 the full control effect
#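 Cells expressing the human receptor were seeded at 1500 cells/well, incubated overnight at 37 degrees C in 5% CO2, then exposed to library compounds with dopamine controls for 90 minutes at 37 degrees C before luminescent detection.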
# D1 antagonist: human D1 dopamine receptor antagonism. P21728. HEK293 TREx D1 cells, calcium flux, dopamine EC80; hits give low values. activity change, negative = inhibition, % at 10 µM. 360,000 tested, 3.2% active; in the data active means activity change below about -30%; further: on the % scale 0 is the no-effect control and ±100 the full control effect
# Target sequence (P21728 whole entry, looked up): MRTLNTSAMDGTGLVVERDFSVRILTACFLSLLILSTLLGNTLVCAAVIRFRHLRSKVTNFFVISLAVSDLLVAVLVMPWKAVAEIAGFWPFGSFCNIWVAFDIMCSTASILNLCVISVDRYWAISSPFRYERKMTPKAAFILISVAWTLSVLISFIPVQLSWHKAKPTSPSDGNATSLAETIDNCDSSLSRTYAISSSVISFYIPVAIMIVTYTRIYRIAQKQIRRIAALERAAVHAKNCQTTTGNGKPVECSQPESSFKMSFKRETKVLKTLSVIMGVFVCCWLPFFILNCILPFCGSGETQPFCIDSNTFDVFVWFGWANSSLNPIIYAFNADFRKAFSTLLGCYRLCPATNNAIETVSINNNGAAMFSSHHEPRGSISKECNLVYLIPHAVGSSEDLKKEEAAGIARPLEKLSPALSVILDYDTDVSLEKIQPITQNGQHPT
#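 Tetracycline-induced HEK293 T-REx cells with force-coupled D1 receptor were loaded with a no-wash calcium dye. Compound was added after a 10 s baseline and read kinetically for 180 s; EC80 dopamine was then added and calcium flux followed another 180 s.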
# DRD3 agonist: agonists of human D3 dopamine receptor; P35462; D3R DiscoveRx beta-arrestin cells, luminescence, 90 min; max activation, %; 410,000 tested, 0.58% active; AID 652048; in the data active means max activation above about 30%; further: 0% is about no effect
#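 Cells at 1500/well, incubated overnight, then treated with pinned compounds (dopamine as control) for 90 min at 37 degrees C. DiscoveRx reagent added for 30 - 60 minutes at room temperature; luminescence read.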
# D1 agonist: human D1 receptor agonism | P21728 | HEK293 T-REx D1 cells, calcium flux, agonist mode | activation, % at 2 µM | 360,000 tested, 1% active | AID 504660; in the data active means activation above about 30%; further: 0% is about no effect
#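 Inducible HEK293 T-REx D1 cells, force-coupled to calcium signalling, were plated at 4000 cells/well with tetracycline and held overnight at 30 C. After no-wash calcium dye loading, compound-evoked calcium rise over 180 s flagged agonists.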
# D1 potentiator: enhances dopamine response at the human D1 receptor. HEK293 TREx D1 cells, calcium flux, dopamine EC20 potentiation. AID 504651. P21728. potentiation, % at 10 µM. 360,000 tested, 0.036% active; in the data active means potentiation above about 30%; further: 0% is about no effect
# Numbers without * were called inactive; ? = inconclusive; · = not tested or not shown. Hits are enriched below; roughly 6% of the tested compounds scored in any of these assays.
SMILES,DRD3 antagonist,D1 antagonist,DRD3 agonist,D1 agonist,D1 potentiator
Cc1ccccc1-n1c(C)nnc1SCc1nc2ccccc2s1,14,-4,9,1,-4
CCOC(=O)C1CCN(C(=O)Cn2nc(C)n3c(cc4cc(F)ccc43)c2=O)CC1,13,1,-4,-1,2
O=C(c1ccc2c(c1)N(Cc1ccccc1)C(=O)c1ccccc1S2(=O)=O)N1CCN(c2ccccn2)CC1,·,-3,7,11,-3
CCOc1ccc(N2C(=O)C3C(c4ccccc4)=NN(c4ccccc4)C3C2=O)cc1 (configuration not stated),-23,-6,-8,4,0
O=C(CC(=O)N/N=C/c1c(F)cccc1Cl)NCc1ccccc1,-3,-81*,3,0,-4
Cc1ccc2nc(N=C(N)N)nc(C)c2c1,-3,-52*,9,1,-9
CCOc1cccc(C(=O)NC(c2ccccc2)C(C)C)c1 (configuration not stated),4,3,11,3,-3
CCCCN(CC)CCNC(=O)c1cc2c(-c3ccccc3F)nn(C)c2s1,-61*,-1,-15,24,-7
CC(C)(C)OC(=O)N1CCC(NC(=O)c2nc[nH]c2C(=O)NCC(=O)OCc2ccccc2)CC1,95,-15,69*,1,-4
O=[N+]([O-])c1cccc(C=Nc2cccc3ccccc23)c1O,-11,5,-16,2,-1
O=C(CN1CCCC1)Nc1ccc2c(c1)CCC2,-23,11,-10,2,6
CCNC(=O)C1(C)CCCN(CCOc2ccc(OC)cc2)C1 (configuration not stated),-21,·,-3,·,·
COc1ccc(C(=O)N/N=C/c2cn[nH]c2-c2ccc(OC)cc2OC)cc1,-26,-1,-20,1,-8
NC(=O)CC(NC(=O)Cc1cccc2ccccc12)c1ccc(NCC2CC2)c([N+](=O)[O-])c1 (configuration not stated),?,-3,-14,4,4
Cc1ccc(S(=O)(=O)c2nc(-c3ccccc3)oc2NCCCN2CCOCC2)cc1,-76*,12,-16,2,7
OC(c1ccccc1)(c1ccccc1)C1CCN(CCCOc2ccc(F)cc2)CC1,-95*,·,-14,·,·
CCN1C(=O)[C@H]2[C@@H](c3ccc(-c4ccc(C(C)=O)cc4)c(OC)c3)N[C@@](Cc3ccccc3)(C(=O)OC)[C@H]2C1=O,-59*,-18,-8,8,-7
CCC(C)NCCOc1ccc(C(C)(C)c2ccccc2)cc1 (configuration not stated),?,-3,-16,72*,3
O=S(=O)(Nc1cccc2cccnc12)c1ccc(S(=O)(=O)N2CCCC2)cc1,-72*,0,-42,4,5
Cc1ccc(CN2CCSc3ccc(C(=O)N4CCN(c5cccc(C)c5C)CC4)cc32)cc1,·,-2,3,0,2
O=C(O)c1ccc(N/N=C/C2=C(N3CCOCC3)C(=C\c3ccccc3)/CC2)cc1,0,-19,-1,83*,-3
CCc1ccccc1N(C)C(=O)Nc1cn(CC(C)C)c(=O)c2ccccc12,·,9,-1,2,-6
CCOc1ccc(S(=O)(=O)Nc2ccccc2C(=O)N2CCOCC2)cc1,23,5,17,1,-4
Cn1c(=O)n(C)c2cc(N3CCCCC3)c(NC(=O)c3c(F)cccc3F)cc21,·,1,-14,1,2
CC(=O)ON=C1C=CC(=C(C#N)c2ccccc2)C=C1,-105*,·,-26,·,·
SMILES,DRD3 antagonist,D1 antagonist,DRD3 agonist,D1 agonist,D1 potentiator
CCCCNC(=O)/C(C#N)=C/c1ccc(F)cc1F,-19,-52*,2,2,-10
N#Cc1ccc(Sc2ccccn2)c([N+](=O)[O-])c1,2,-60*,3,4,-2
CN1N=C2c3ccccc3CCC2C1c1ccc(C(F)(F)F)cc1 (configuration not stated),-5,-82*,2,4,1
CCOC(=O)CCc1c(C(=O)OCC)[nH]c(CC)c1C(=O)OCc1ccccc1,27,6,31*,14,12
CN1CCN(c2ccc(S(=O)(=O)N3CCCCC3)cc2NC(=O)c2ccc3ccccc3c2)CC1,-2,-50*,-7,12,-13
CCSc1ncc(/C=N/Nc2ccccc2)n1C,-25,-4,-11,1,10
